From PubChem BioAssay (EPA / NIEHS) come the findings set out here.

Where “and” joins values, the source holds several entries; their conditions need not be identical. Equal values may be shown once. Results filed as inconclusive are left out. Calls of active or inactive are those of the source. The calls were made as follows, unless noted: active = hit-call score of the fitted dose curve at least 0.9, where 1 is the maximum; inactive = score below 0.9.

The AC50 is the midpoint of the concentration-response curve, whichever way the signal moves.

The target in test [1] is Nuclear respiratory factor 1 (Homo sapiens) (UniProt Q16656). Description: ATG_NRF1_CIS: Attagene CIS-FACTORIAL HepG2 Assay for human Nuclear Respiratory Factor 1 (NRF1) Orphan Gene (AID 2282987). The settings on record: HepG2 NRF1 cis-element reporter, Attagene multiplex; actives raise or lower the signal. The method, boiled down: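 Endogenous NRF1-driven reporter transcription measured in transiently transfected human HepG2 liver cells. Readout: reporter mRNA by RT-PCR and capillary electrophoresis with fluorescence detection, 24 h post-dosing. Gain or loss of signal fitted relative to DMSO baseline.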

A short description of test [2]: ATG_NFI_CIS: Attagene CIS-FACTORIAL HepG2 Assay for human Nuclear Factor I (NFI) (AID 2282989). The settings on record: HepG2 cis-regulatory reporter, NFI response element transcription; actives raise or lower the signal. The essentials:
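After transient transfection of HepG2 with cis-promoter reporter constructs and 24 h dosing, RNA is reverse-transcribed, amplified, 6-FAM end-labelled and HpaI-digested before capillary analysis. Bidirectional curve fitting against DMSO.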

For test [3], the target named is Myc proto-oncogene protein (Homo sapiens) (UniProt P01106). Description: ATG_Myc_CIS: Attagene CIS-FACTORIAL HepG2 Assay for human Myelocytomatosis (Myc) Proto-Oncogene Transcription Factor (AID 2282990). The settings on record: HepG2, Attagene cis-reporter transcription factor activity; actives raise or lower the signal. The method, boiled down: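 Cells of the HepG2 human liver line bear multiple cis-driven reporter transcription units. Reporter mRNA after 24 h exposure is reverse-transcribed, amplified, labelled and resolved by capillary electrophoresis, with gain- or loss-of-signal fitting relative to DMSO.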

The nature of test [4]: ATG_NF_kB_CIS: Attagene CIS-FACTORIAL HepG2 Assay for human Nuclear Factor Kappa B (NF-kB) (AID 2282991). The settings on record: HepG2 Attagene cis-factorial NF-kB reporter mRNA; actives raise or lower the signal. The essentials:
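Read-out: reporter transcript levels quantified by RT-PCR plus capillary electrophoresis of 6-FAM-labelled, HpaI-cut fragments. Transfected HepG2 cells, 24 h compound exposure, endogenous NF-kB-driven cis element; gain or loss scored versus DMSO.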

The nature of test [5]: ATG_Oct_MLP_CIS: Attagene CIS-FACTORIAL HepG2 Assay for human Octamer-Binding Transcription Factor (Oct) (AID 2282993). The settings on record: HepG2 Attagene cis-factorial Oct reporter, mRNA; actives raise or lower the signal. The essentials:
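Cells of the HepG2 line express promoter-controlled reporter sequences whose mRNA levels, after 24 h treatment, are measured by RT-PCR and capillary electrophoresis. Increases and decreases are scored relative to DMSO.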

For test [6], the target named is Cellular tumor antigen p53 (Homo sapiens) (UniProt P04637). Description: ATG_p53_CIS: Attagene CIS-FACTORIAL HepG2 Assay for human p53 Transcription Factor (AID 2282994). The settings on record: HepG2 p53 cis-element reporter, Attagene mRNA; actives raise or lower the signal. The method, boiled down: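 Steps: transfect HepG2 with multiplexed cis reporter constructs; dose chemicals 24 h; extract RNA, reverse-transcribe, PCR-amplify reporter sequences; FAM-label, HpaI-digest, resolve fragments by CE. Activity fitted both directions relative to DMSO.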

Test [7] can be described thus: BSK_3C_TissueFactor: BioMAP Diversity Plus: 3C Assay for Tissue Factor Biomarker Activity (AID 2282997). The settings on record: BioMAP 3C HUVEC, tissue factor biomarker readout; actives raise or lower the signal. The essentials:
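After a 24 h chemical exposure of primary human umbilical vein endothelial cells, Tissue Factor levels were quantified by ELISA.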

A short description of test [8]: BSK_3C_uPAR: BioMAP Diversity Plus: 3C Assay for Urokinase-type plasminogen activator receptor (uPAR) Biomarker Activity (AID 2282998). The settings on record: BioMAP 3C HUVEC, uPAR biomarker ELISA; actives raise or lower the signal. The essentials:
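Endothelial primary cells of human umbilical vein origin received test chemical; 24 h later uPAR was assayed by ELISA. Fitting was bidirectional, DMSO as negative control.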
For orientation: ELISA stands for enzyme-linked immunosorbent assay.

The nature of test [9]: BSK_3C_VCAM1: BioMAP Diversity Plus: 3C Assay for Vascular cell adhesion molecule 1 (VCAM1) Biomarker Activity (AID 2282999). The settings on record: BioMAP 3C HUVEC, VCAM1 ELISA, cytokine-stimulated; actives raise or lower the signal. The essentials:
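Activity fitted in both directions relative to DMSO, with ELISA measurement of the surface marker on primary HUVEC (3C) at 24 h post-treatment; parallel SRB staining (0.1% SRB, TCA-fixed, 560 nm) flagged overt cytotoxicity.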

Test [10] can be described thus: BSK_4H_Eotaxin3: BioMAP Diversity Plus: 4H Assay for Eotaxin 3 Biomarker Activity (AID 2283000).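 Also: CCL26 protein level quantified by ELISA in parallel with SRB cytotoxicity check.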 The settings on record: primary human endothelial cells (HUVEC); actives raise or lower the signal. The method, boiled down:
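Chemicals were added to human umbilical vein endothelium cultures, and Eotaxin-3 was quantified by ELISA at 24 h. Values were derived by bidirectional fitting with DMSO serving as negative control and activity baseline.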

The target of test [11] is human Peroxisome Proliferator-activated Receptor alpha (PPARa), PPARA (gene 5465) (UniProt Q07869). Description: ATG_PPARa_TRANS: Attagene TRANS-FACTORIAL HepG2 Assay for human Peroxisome Proliferator-activated Receptor alpha (PPARa) (AID 2283001; active = hit-call score of the fitted dose curve at least 0.9, where 1 is the maximum;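 as to AC50: potency for gain of reporter signal over DMSO so agonist or activator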). The method, boiled down: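 Reporter transcripts quantified by RT-PCR plus capillary electrophoresis after 24 h treatment, fitted upward relative to DMSO. Cells: human HepG2 transiently carrying multiple GAL4-UAS reporter units driven by NR-Gal4 chimeras.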

The target in test [12] is human Peroxisome Proliferator-activated Receptor delta (PPARd), PPARD (gene 5467) (UniProt Q03181). Description: ATG_PPARd_TRANS: Attagene TRANS-FACTORIAL HepG2 Assay for human Peroxisome Proliferator-activated Receptor delta (PPARd) (AID 2283002; active = hit-call score of the fitted dose curve at least 0.9, where 1 is the maximum). The essentials: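 Cell-based TRANS reporter: HepG2, transient MRTU transfection, 24 h exposure. Readout = reporter mRNA (RT-PCR/CE, 6-FAM). Gain-of-signal fit vs DMSO control.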

Read-out in test [13]: Intercellular Adhesion Molecule 1 (ICAM1), ICAM1 (gene 3383)
Description: BSK_3C_ICAM1: BioMAP Diversity Plus: 3C Assay for Intercellular Adhesion Molecule 1 (ICAM1) Biomarker Activity (AID 2283003). The settings on record: primary human endothelial cells (HUVEC); actives raise or lower the signal. The essentials:
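Chemicals are dosed onto primary human umbilical vein endothelium (3C system). After 24 h, ICAM-1 is measured by ELISA, and responses are fitted bidirectionally relative to DMSO.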

Test [14] concerns the target human Retinoic Acid Receptor beta (RARb), RARB (gene 5915) (UniProt P10826). In words: ATG_RARb_TRANS: Attagene TRANS-FACTORIAL HepG2 Assay for human Retinoic Acid Receptor beta (AID 2283004; active = hit-call score of the fitted dose curve at least 0.9, where 1 is the maximum). The essentials:
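Transient transfection of HepG2 with multiple reporter units → chemical dosing, 24 h → total RNA isolation → RT with oligo(dT) → reporter-specific PCR, 6-FAM primer extension, HpaI digest → capillary electrophoresis. Positive direction vs DMSO control.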

The target in test [15] is Retinoic acid receptor alpha (Homo sapiens) (UniProt P10276). In words: ATG_RARa_TRANS: Attagene TRANS-FACTORIAL HepG2 Assay for human Retinoic Acid Receptor alpha (RARa) (AID 2283005; active = hit-call score of the fitted dose curve at least 0.9, where 1 is the maximum). The method, boiled down: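 Reporter transcripts, measured by RT-PCR with fluorescent labeling and capillary electrophoresis after 24 h dosing, reflect activity of an exogenous human RARa–GAL4 fusion in transiently transfected HepG2. Fitted for increase relative to DMSO.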

A short description of test [16]: BSK_3C_Proliferation: Cell Proliferation Assessment in the BioMAP Diversity Plus: 3C Assay (AID 2283006).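 As to AC50: potency may reflect either rise or fall in cell number versus DMSO.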 The settings on record: primary human endothelial cells (HUVEC). The essentials:
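Cells (human umbilical vein endothelial, sub-confluent) receive test chemical; after 48 h they are fixed in 10% trichloroacetic acid, stained with 0.1% SRB and read at 560 nm. Activity is referenced to DMSO, fitting increases and decreases.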

Test [17] addresses Peroxisome proliferator-activated receptor gamma (Homo sapiens) (UniProt P37231). Description: ATG_PPARg_TRANS: Attagene TRANS-FACTORIAL HepG2 Assay for human Peroxisome Proliferator-activated Receptor-gamma (PPARg) (AID 2283007; active = hit-call score of the fitted dose curve at least 0.9, where 1 is the maximum). The method, boiled down: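 Read-out: reporter mRNA induction, detected by fluorescence after RT-PCR and capillary electrophoresis. Transiently transfected human HepG2 liver cells carrying a chimeric NR-Gal4 construct were dosed for 24 h; activity was fitted upward relative to DMSO.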

Test [18] deals with Nuclear receptor subfamily 1 group I member 2 (Homo sapiens) (UniProt O75469). In words: ATG_PXR_TRANS: Attagene TRANS-FACTORIAL HepG2 Assay for human Pregnane X Receptor (PXR) (AID 2283008; active = hit-call score of the fitted dose curve at least 0.9, where 1 is the maximum). The essentials:
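HepG2 transfected (FuGene 6) with GAL4-UAS reporter units + PXR-Gal4 chimera; dosed 24 h. Total RNA → oligo(dT) RT → PCR → 6-FAM primer extension → HpaI cut → CE. Gain-of-signal vs DMSO.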

For test [19], the target named is human Retinoic Acid Receptor gamma (RARg), RARG (gene 5916) (UniProt P13631). Description: ATG_RARg_TRANS: Attagene TRANS-FACTORIAL HepG2 Assay for human Retinoic Acid Receptor gamma (RARg) (AID 2283009; active = hit-call score of the fitted dose curve at least 0.9, where 1 is the maximum). The essentials:
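TRANS format measured activity of exogenous NR-GAL4 fusion (RARg) in transfected HepG2 liver cells after 24 h dosing. Induced reporter RNA was detected by RT-PCR/capillary electrophoresis fluorescence, analysed in the positive direction against DMSO.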

A short description of test [20]: ATG_NRF2_ARE_CIS: Attagene CIS-FACTORIAL HepG2 Assay for human Nuclear Factor Erythroid 2 Related Factor 2 (NFR2) response to Antioxidant Response Elements (ARE) (AID 2282992). The settings on record: HepG2 Attagene ARE/NRF2 reporter, transcription factor activity; actives raise or lower the signal. The method, boiled down: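 Endogenous transcription factor activity in human liver HepG2 cells is tracked via a cis-element-driven reporter within a multiplexed set. mRNA induction is read by RT-PCR and capillary electrophoresis after 24 h, with DMSO as baseline.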

Sequence of human Peroxisome Proliferator-activated Receptor alpha (PPARa), PPARA (gene 5465) (Q07869 whole entry, looked up, the tested form may be a part): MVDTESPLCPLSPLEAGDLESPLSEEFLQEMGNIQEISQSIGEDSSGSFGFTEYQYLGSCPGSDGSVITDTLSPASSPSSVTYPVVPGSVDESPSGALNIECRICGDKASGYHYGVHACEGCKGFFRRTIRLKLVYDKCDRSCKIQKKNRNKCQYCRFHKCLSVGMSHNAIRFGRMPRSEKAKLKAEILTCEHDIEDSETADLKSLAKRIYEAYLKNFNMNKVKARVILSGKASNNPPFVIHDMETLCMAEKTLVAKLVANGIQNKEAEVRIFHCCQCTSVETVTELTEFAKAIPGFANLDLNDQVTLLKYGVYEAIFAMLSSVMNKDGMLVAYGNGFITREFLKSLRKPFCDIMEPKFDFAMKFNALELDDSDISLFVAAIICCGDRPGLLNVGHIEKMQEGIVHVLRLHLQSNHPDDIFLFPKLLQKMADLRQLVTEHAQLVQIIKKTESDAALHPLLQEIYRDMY
Sequence of Peroxisome proliferator-activated receptor gamma (Homo sapiens) (P37231 whole entry, looked up, the tested form may be a part): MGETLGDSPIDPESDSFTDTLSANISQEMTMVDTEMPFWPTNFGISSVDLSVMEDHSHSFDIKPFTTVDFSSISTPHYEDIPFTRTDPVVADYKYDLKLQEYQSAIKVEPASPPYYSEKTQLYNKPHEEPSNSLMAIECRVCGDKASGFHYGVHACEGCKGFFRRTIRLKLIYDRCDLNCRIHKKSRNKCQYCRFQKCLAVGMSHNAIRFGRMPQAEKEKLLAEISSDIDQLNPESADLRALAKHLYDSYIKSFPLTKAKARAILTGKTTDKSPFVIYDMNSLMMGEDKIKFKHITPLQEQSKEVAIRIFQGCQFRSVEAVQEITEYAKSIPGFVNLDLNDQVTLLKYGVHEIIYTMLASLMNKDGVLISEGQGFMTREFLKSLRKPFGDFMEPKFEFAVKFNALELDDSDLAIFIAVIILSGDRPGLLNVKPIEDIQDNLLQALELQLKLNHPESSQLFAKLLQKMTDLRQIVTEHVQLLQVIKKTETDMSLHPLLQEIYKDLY
Sequence of Nuclear respiratory factor 1 (Homo sapiens) (Q16656 whole entry, looked up): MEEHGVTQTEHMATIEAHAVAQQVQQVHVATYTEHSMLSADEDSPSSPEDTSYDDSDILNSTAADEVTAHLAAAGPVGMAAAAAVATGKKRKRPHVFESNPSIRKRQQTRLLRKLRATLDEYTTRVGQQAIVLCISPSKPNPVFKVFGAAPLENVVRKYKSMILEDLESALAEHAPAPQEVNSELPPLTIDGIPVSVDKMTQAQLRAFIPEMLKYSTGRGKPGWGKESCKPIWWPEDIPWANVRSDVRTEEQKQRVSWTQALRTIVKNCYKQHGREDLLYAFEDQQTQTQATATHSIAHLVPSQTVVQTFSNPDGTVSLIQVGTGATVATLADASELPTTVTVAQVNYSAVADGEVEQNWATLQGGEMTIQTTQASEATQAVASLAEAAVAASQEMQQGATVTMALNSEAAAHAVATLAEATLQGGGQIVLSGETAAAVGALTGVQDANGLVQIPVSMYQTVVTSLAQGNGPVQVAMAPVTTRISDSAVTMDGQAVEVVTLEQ
Sequence of human Peroxisome Proliferator-activated Receptor delta (PPARd), PPARD (gene 5467) (Q03181 whole entry, looked up): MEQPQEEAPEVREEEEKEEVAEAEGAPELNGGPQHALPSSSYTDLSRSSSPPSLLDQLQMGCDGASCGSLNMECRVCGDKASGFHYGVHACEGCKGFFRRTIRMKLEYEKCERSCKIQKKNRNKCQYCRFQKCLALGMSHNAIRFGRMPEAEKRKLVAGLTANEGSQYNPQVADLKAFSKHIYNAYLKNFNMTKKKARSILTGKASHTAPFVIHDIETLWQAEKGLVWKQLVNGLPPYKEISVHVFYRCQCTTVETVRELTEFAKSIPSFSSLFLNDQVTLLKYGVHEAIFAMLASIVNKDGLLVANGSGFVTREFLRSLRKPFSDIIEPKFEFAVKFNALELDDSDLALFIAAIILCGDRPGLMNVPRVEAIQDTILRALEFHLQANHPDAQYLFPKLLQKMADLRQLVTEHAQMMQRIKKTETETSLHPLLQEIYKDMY
Sequence of Myc proto-oncogene protein (Homo sapiens) (P01106 whole entry, looked up): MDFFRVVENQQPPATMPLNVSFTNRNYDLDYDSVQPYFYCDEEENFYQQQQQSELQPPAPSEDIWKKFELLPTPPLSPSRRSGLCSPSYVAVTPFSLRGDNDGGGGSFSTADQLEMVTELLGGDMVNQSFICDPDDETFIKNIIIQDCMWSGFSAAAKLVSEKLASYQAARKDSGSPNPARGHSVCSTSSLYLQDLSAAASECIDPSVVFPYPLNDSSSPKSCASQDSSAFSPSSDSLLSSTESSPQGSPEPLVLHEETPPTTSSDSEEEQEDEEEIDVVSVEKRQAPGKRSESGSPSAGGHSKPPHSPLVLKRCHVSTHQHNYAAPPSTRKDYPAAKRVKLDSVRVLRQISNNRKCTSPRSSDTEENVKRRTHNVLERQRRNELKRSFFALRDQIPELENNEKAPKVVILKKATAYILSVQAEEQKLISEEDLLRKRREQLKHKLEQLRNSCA
Sequence of Nuclear receptor subfamily 1 group I member 2 (Homo sapiens) (O75469 whole entry, looked up, the tested form may be a part): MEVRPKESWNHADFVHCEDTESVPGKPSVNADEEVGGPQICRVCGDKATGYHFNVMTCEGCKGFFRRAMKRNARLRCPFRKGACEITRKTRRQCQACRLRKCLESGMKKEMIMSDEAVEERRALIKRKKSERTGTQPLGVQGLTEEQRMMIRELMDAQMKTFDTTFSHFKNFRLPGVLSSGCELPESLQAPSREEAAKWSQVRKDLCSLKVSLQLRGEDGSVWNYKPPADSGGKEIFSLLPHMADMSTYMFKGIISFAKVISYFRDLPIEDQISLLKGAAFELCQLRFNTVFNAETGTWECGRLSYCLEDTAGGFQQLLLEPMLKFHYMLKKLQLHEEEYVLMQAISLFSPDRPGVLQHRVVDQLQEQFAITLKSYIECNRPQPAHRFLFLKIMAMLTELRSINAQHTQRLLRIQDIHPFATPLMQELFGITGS
Sequence of Cellular tumor antigen p53 (Homo sapiens) (P04637 whole entry, looked up, the tested form may be a part): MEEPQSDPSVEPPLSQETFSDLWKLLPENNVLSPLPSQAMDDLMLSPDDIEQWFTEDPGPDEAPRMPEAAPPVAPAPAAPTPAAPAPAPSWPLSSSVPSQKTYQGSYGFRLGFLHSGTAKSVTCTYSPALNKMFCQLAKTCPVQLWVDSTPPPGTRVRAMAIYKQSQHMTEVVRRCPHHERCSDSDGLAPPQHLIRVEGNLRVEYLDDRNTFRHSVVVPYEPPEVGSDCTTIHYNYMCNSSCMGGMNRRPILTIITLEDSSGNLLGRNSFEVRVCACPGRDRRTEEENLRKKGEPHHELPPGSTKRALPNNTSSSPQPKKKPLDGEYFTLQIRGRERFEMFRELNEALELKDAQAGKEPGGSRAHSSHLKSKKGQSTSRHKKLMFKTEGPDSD
Sequence of human Retinoic Acid Receptor gamma (RARg), RARG (gene 5916) (P13631 whole entry, looked up, the tested form may be a part): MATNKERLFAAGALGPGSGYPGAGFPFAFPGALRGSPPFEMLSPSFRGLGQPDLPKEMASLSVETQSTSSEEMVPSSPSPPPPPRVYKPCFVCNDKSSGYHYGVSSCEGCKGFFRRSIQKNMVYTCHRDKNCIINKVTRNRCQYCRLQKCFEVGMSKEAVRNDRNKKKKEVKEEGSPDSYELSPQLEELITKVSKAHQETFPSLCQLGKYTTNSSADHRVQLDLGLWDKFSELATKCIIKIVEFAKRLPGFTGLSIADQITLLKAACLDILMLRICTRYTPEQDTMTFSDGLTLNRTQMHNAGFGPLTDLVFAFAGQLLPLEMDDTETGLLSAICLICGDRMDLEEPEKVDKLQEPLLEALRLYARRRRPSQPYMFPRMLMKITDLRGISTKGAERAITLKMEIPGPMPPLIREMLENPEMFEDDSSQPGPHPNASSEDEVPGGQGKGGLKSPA
Sequence of Retinoic acid receptor alpha (Homo sapiens) (P10276 whole entry, looked up, the tested form may be a part): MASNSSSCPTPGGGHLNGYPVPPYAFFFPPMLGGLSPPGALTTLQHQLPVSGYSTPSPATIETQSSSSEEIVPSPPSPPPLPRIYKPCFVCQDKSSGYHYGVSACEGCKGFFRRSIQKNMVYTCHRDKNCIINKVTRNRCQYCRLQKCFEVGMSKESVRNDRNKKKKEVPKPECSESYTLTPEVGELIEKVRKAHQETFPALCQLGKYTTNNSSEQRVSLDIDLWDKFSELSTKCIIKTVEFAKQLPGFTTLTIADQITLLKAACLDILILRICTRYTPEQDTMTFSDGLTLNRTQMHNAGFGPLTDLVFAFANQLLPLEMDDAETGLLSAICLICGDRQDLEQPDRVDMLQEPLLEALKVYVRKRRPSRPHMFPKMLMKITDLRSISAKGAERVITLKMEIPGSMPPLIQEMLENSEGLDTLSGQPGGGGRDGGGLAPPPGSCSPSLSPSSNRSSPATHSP
Sequence of human Retinoic Acid Receptor beta (RARb), RARB (gene 5915) (P10826 whole entry, looked up): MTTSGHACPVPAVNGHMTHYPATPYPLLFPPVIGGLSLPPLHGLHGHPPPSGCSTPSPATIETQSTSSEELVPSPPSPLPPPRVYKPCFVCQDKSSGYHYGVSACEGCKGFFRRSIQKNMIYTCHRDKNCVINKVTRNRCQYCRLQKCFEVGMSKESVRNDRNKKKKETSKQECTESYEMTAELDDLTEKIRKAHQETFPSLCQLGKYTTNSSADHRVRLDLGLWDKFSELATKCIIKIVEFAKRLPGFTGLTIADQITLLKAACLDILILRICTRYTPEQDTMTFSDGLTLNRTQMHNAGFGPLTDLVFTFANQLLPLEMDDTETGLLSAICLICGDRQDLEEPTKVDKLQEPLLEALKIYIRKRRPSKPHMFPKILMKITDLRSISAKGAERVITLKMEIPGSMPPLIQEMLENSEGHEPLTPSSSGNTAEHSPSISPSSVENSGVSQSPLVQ

For `O=S(=O)(Cl)C(F)(F)C(F)(F)C(F)(F)C(F)(F)C(F)(F)C(F)(F)C(F)(F)C(F)(F)F`, the molecule was classed as inactive in [1], in [2], in test [3], in test [4], in test [5] and in test [6]. For the same molecule, the result in [7], in test [9], in test [10], in test [11], in [12] and in test [13] was inactive. The outcome in [14], in test [15], in test [16], in [18] and in [19] was inactive. Further, the AC50 was 45.8 µM (active) and 47.4 µM (active) in test [8]; 34.9 µM (active) in test [17].

Take `O=C(O)C(F)(F)C(F)(F)C(F)(F)OC(F)(C(F)(F)F)C(F)(F)F`: the call in test [1], in test [2], in [3], in [4], in [5] and in test [7] was inactive. In addition, the result in test [8], in test [9], in test [10], in test [12], in test [13] and in test [16] was inactive. Also, the call in [18] and in [19] was inactive. For the same molecule, the results for the AC50 in [20], in [11] and in [17] were 113 µM (active), 24.6 µM (active) and 101 µM (active), respectively.

As for `C=CC(=O)OCCC(F)(F)C(F)(F)C(F)(F)C(F)(F)F`, the call in test [1], in test [2], in test [3], in [4], in test [5] and in test [8] was inactive. In addition, the outcome in test [10], in [11], in [12], in [13], in [17] and in test [18] was inactive. The AC50 in test [20] is 98.8 µM (active); in test [7] it was 22.2 µM (active) and 26.3 µM (active); in [9], 16.6 µM (active) and 15.6 µM (active); in [16] it was 30 µM (active) and 32.6 µM (active).

Regarding `O=C(O)C(F)(F)C(F)(F)C(F)(F)C(F)(F)C(F)(F)C(F)(F)C(F)F`, the call in test [1], in test [2], in test [3], in [4], in test [5] and in test [6] was inactive. Further, the outcome in [7], in [8], in [9], in [10], in test [12] and in test [13] was inactive. Also, the result in test [16] and in test [18] was inactive. Also, the AC50 was 6.55 µM (active) in test [11] and 41.8 µM (active) in [17].
